Laboratory results from the supplement of paper PMC8728848.
The sample as a whole holds a higher share of the strongest signals than the screen did.

Key:
Assay in all cases: glycan array binding signal (z-score within array); higher = stronger binding
Conditions in all cases: glycan notation: IUPAC condensed, linker removed
[1] = biological target: GalNAc4S6S(b1-4)GlcNAc
Method in brief: (§1)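 Glycan array data were curated from 3228 arrays in the Consortium for Functional Glycomics database and kept only where the protein sequence was available. Glycan names were converted to IUPAC-condensed notation, and columns mapping to the same glycan were averaged. The binding signal is a within-array Z-score, averaged across arrays of the same protein sequence at different concentrations or buffers and across linkers. Negative Z-scores can be read as non-binding.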

[2] = biological target: GlcNAc(a1-4)Gal(b1-4)GlcNAc(b1-3)Gal(b1-4)Glc
Method in brief: as §1

[3] = biological target: GlcNAc(a1-4)Gal(b1-4)GlcNAc(b1-3)Gal(b1-4)[Fuc(a1-3)]GlcNAc(b1-3)Gal(b1-4)[Fuc(a1-3)]GlcNAc
Method in brief: as §1

[4] = biological target: GlcNAc(a1-6)Gal(b1-4)GlcNAc
Method in brief: as §1

[5] = biological target: GlcNAc(b1-3)Fuc
Method in brief: as §1

[6] = biological target: Kdn(a2-3)Gal(b1-4)[Fuc(a1-3)]GlcNAc
Method in brief: as §1

[7] = biological target: Man(a1-2)Man(a1-6)[Man(a1-3)]Man(a1-6)[Man(a1-2)Man(a1-2)Man(a1-3)]Man
Method in brief: as §1

[8] = biological target: Neu5Ac(a2-3)Gal
Method in brief: as §1

[9] = biological target: Neu5Ac(a2-3)Gal(b1-4)GlcNAc
Method in brief: as §1

[10] = biological target: Neu5Ac(a2-3)Gal(b1-4)GlcNAc(b1-3)Gal(b1-4)GlcNAc(b1-3)[Neu5Ac(a2-3)Gal(b1-4)GlcNAc(b1-3)Gal(b1-4)GlcNAc(b1-6)]GalNAc
Method in brief: as §1

[11] = biological target: Neu5Ac(a2-3)Gal(b1-4)GlcNAc(b1-3)[Neu5Ac(a2-3)Gal(b1-4)GlcNAc(b1-6)]GalNAc
Method in brief: as §1

[12] = biological target: Neu5Ac(a2-3)Gal(b1-4)GlcNAc6S
Method in brief: as §1

[13] = biological target: Neu5Ac(a2-3)Gal6S(b1-4)GlcNAc
Method in brief: as §1

[14] = biological target: Neu5Ac(a2-3)[GalNAc(b1-4)]Gal(b1-4)Glc
Method in brief: as §1

[15] = biological target: Neu5Ac(a2-3)[GalNAc(b1-4)]Gal(b1-4)GlcNAc(b1-3)GalNAc
Method in brief: as §1

[16] = biological target: Neu5Ac(a2-6)Gal(b1-4)GlcNAc(b1-2)Man(a1-3)[Neu5Ac(a2-3)Gal(b1-4)GlcNAc(b1-2)Man(a1-6)]Man(b1-4)GlcNAc(b1-4)GlcNAc
Method in brief: as §1

[17] = biological target: Neu5Ac(a2-6)Gal(b1-4)GlcNAc(b1-2)Man(a1-6)[GlcNAc(b1-2)Man(a1-3)]Man(b1-4)GlcNAc(b1-4)GlcNAc
Method in brief: as §1

[18] = biological target: Neu5Ac(a2-8)Neu5Ac(a2-3)[Gal(b1-3)GalNAc(b1-4)]Gal(b1-4)Glc
Method in brief: as §1

[19] = biological target: Neu5Ac(a2-8)Neu5Ac(a2-8)Neu5Ac(a2-8)Neu5Ac(a2-3)[GalNAc(b1-4)]Gal(b1-4)Glc
Method in brief: as §1

[20] = biological target: Neu5Gc(a2-6)Gal(b1-4)GlcNAc
Method in brief: as §1

[21] = biological target: Neu5Gc(a2-6)GalNAc
Method in brief: as §1

B1: Cohesin-hDC-ASGPR (Homo sapiens) (protein)
chain: LDDLDAVRIKVDTVNAKPGDTVRIPVRFSGIPSKGIANCDFVYSYDPNVLEIIEIEPGDIIVDPNPDKSFDTAVYPDRKIIVFLFAEDSGTGAYAITKDGVFATIVAKVKEGAPNGLSVIKFVEVGGFANNDLVEQKTQFFDGGANVGDTTEPATPTTPVTTPTTTDDLDAASQNSKFQRDLVTLRTDFSNFTSNTVAEIQALTSQGSSLEETIASLKAEVEGFKQERQAGVSELQEHTTQKAHLGHCPHCPSVCVPVHSEMLLRVQQLVQDLKKLTCQVATLNNNASTEGTCCPVNWVEHQDSCYWFSHSGMSWAEAEKYCQLKNAHLVVINSREEQNFVQKYLGSAYTWMGLSDPEGAWKWVDGTDYATGFQNWKPGQPDDWQGHGLGGGEDCAHFHPDGRWNDDVCQRPYHWVCEAGLGQTSQESHHHHHH
B1 was tested, and the “glycan array binding signal (z-score)” value [1] was -0.516, the “glycan array binding signal (z-score)” value [2] was -0.508 and the “glycan array binding signal (z-score)” value [3] was -0.444. For the same binder, the “glycan array binding signal (z-score)” value [4] was -0.439, the “glycan array binding signal (z-score)” value [5] was -0.443 and the “glycan array binding signal (z-score)” value [6] was -0.485. The “glycan array binding signal (z-score)” value [7] was -0.48, the “glycan array binding signal (z-score)” value [8] was -0.335 and the “glycan array binding signal (z-score)” value [9] was -0.453. For the same binder, the “glycan array binding signal (z-score)” value [10] was -0.339, the “glycan array binding signal (z-score)” value [11] was -0.495 and the “glycan array binding signal (z-score)” value [12] was -0.518. The “glycan array binding signal (z-score)” value [13] was -0.517, the “glycan array binding signal (z-score)” value [14] was 2.91 and the “glycan array binding signal (z-score)” value [15] was 1.83. The “glycan array binding signal (z-score)” value [16] was -0.471, the “glycan array binding signal (z-score)” value [17] was -0.387 and the “glycan array binding signal (z-score)” value [18] was 3.87. The “glycan array binding signal (z-score)” value [19] was 2.95, the “glycan array binding signal (z-score)” value [20] was -0.392 and the “glycan array binding signal (z-score)” value [21] was 2.81.
